# Measurements from PubChem BioAssay (NCI).
# About 79,000 compounds went through this panel and 15% of them were active in at least one assay; those are over-represented in the sample as a whole. Unmarked numbers belong to inactive results. The source made the active and inactive calls. Cut-off read from the data, not from the text of the source: active = growth inhibition above about 70%; inactive = the rest.
# Experiments:
# [1] = NCI Yeast Anticancer Drug Screen. Data for the rad52 strain (AID 147);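 note: 0% = growth of vehicle-treated control cultures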; details: S. cerevisiae rad52 mutant growth inhibition, stronger effect = higher value
# Procedure, shortened: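 Read-out: growth inhibition versus vehicle-treated controls. Cells were a DNA repair-deficient yeast strain treated with compounds.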
# [2] = NCI Yeast Anticancer Drug Screen. Data for the wt1 strain (AID 149);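 note: 0% = growth of vehicle-treated wt1 cultures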; details: S. cerevisiae wt1 strain (SPY 50644) growth inhibition, stronger effect = higher value
# Procedure, shortened: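 Yeast wt1 strain exposed to compounds; growth inhibition measured relative to vehicle-treated controls.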
# [3] = NCI Yeast Anticancer Drug Screen. Data for the rad50EPP+ strain (AID 151);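 note: 0% = growth of vehicle-treated control cultures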; details: S. cerevisiae rad50 mutant strain, stronger effect = higher value
# Procedure, shortened: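 Growth inhibition read against vehicle controls in rad50EPP+ yeast, a strain altered in DNA damage repair, after compound exposure.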
# [4] = NCI Yeast Anticancer Drug Screen. Data for the rad50 strain (AID 155);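 note: 0% = growth of vehicle-only cultures of the same strain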; details: S. cerevisiae rad50 strain growth inhibition, stronger effect = higher value
# Procedure, shortened: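 Yeast carrying a defined DNA repair defect were exposed to test compounds, and growth was compared with vehicle-treated controls to give percent inhibition.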
# [5] = NCI Yeast Anticancer Drug Screen. Data for the mec2-1 strain (AID 157); details: S. cerevisiae mec2-1 strain, stronger effect = higher value
# Procedure, shortened: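 Yeast mec2-1 mutant treated with compound. Readout: growth inhibition vs vehicle controls.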
# [6] = NCI Yeast Anticancer Drug Screen. Data for the rad14 strain (AID 159);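 note: 0% = growth of vehicle-treated control cultures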; details: S. cerevisiae rad14 strain growth inhibition, stronger effect = higher value
# Procedure, shortened: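 Yeast cells carrying a defined DNA-repair defect were exposed to compounds, and growth inhibition was calculated relative to vehicle-treated control cultures.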
# [7] = NCI Yeast Anticancer Drug Screen. Data for the sgs1 mgt1 strain (AID 161);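 note: 0% = growth of cultures given vehicle only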; details: S. cerevisiae sgs1 mgt1 strain, stronger effect = higher value
# Procedure, shortened: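 Read-out: growth inhibition vs vehicle controls. Cells: mutant yeast strain deficient in DNA damage repair.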
# [8] = NCI Yeast Anticancer Drug Screen. Data for the CLN2oe strain (AID 163);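 note: 0% = growth of vehicle-only control cultures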; details: S. cerevisiae CLN2oe strain, stronger effect = higher value
# Procedure, shortened: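 Read-out: yeast growth inhibition, expressed relative to vehicle-only controls. The strain bears an engineered cell-cycle alteration.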
# [9] = NCI Yeast Anticancer Drug Screen. Data for the cln2 rad14 strain (AID 165);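 note: 0% = growth equal to vehicle treated cultures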; details: S. cerevisiae cln2 rad14 strain, stronger effect = higher value
# Procedure, shortened: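 cln2 rad14 yeast strain; compound exposure; growth inhibition read vs vehicle controls.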
# [10] = NCI Yeast Anticancer Drug Screen. Data for the bub3 strain (AID 167); details: S. cerevisiae bub3 mutant strain, stronger effect = higher value
# Procedure, shortened: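 Compounds were applied to a genetically altered yeast strain carrying a cell-cycle control defect. Growth inhibition was scored against vehicle-treated controls.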
# [11] = NCI Yeast Anticancer Drug Screen. Data for the wt2 strain (AID 169);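 note: 0% = growth of vehicle-treated yeast cultures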; details: S. cerevisiae wt2 strain growth inhibition, stronger effect = higher value
# Procedure, shortened: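 Read-out: growth inhibition versus vehicle-treated control cultures after compound exposure of the yeast strain.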
# [12] = NCI Yeast Anticancer Drug Screen. Data for the mlh1 strain (AID 171);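 note: 0% = growth of vehicle-treated control cultures of the same strain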; details: S. cerevisiae mlh1 strain growth inhibition, stronger effect = higher value
# Procedure, shortened: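 Read-out: growth inhibition versus vehicle controls. Strain: engineered yeast with a defined DNA repair or cell cycle defect, compound-treated.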
# [13] = NCI Yeast Anticancer Drug Screen. Data for the sgs1 strain (AID 173);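 note: 0% = growth of vehicle-only control cultures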; details: S. cerevisiae sgs1 mutant, stronger effect = higher value
# Procedure, shortened: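 Read-out: yeast growth inhibition relative to vehicle controls, following compound exposure of a strain with a defined DNA repair/cell cycle alteration.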
# [14] = NCI Yeast Anticancer Drug Screen. Data for the mlh1 rad18 strain (AID 175); details: S. cerevisiae mlh1 rad18 strain growth inhibition, stronger effect = higher value
# Procedure, shortened: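 Yeast w/ defined DNA-repair lesions; compound exposure; growth vs vehicle controls → % inhibition.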
# [15] = NCI Yeast Anticancer Drug Screen. Data for the rad18 strain (AID 177); details: S. cerevisiae rad18 mutant growth inhibition, stronger effect = higher value
# Procedure, shortened: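 Readout: growth inhibition vs vehicle controls. Cells: genetically altered yeast strain, DNA repair defect.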
# [16] = at 5.0 µM (retest, dose inferred, filed as 0.5)
# [17] = at 50.0 µM (retest, dose inferred, filed as 5.0)
structure (smiles),measurement,setting,value
CCN(CC)N=Nc1c(C(N)=O)n[nH]c1C,growth inhibition,[1]; at 1.2 µM,0%
same,growth inhibition,[1]; at 3.7 µM,-3%
same,growth inhibition,[1]; at 11.0 µM,8%
same,growth inhibition,[1]; at 33.0 µM,47%
same,growth inhibition,[1]; at 100.0 µM,93% (active)
same,growth inhibition,[2]; at 1.2 µM,-6%
same,growth inhibition,[2]; at 3.7 µM,-5%
same,growth inhibition,[2]; at 11.0 µM,-7%
same,growth inhibition,[2]; at 33.0 µM,-5%
same,growth inhibition,[2]; at 100.0 µM,0%
same,growth inhibition,[3]; at 1.2 µM,-2%
same,growth inhibition,[3]; at 3.7 µM,3%
same,growth inhibition,[3]; at 11.0 µM,5%
same,growth inhibition,[3]; at 33.0 µM,31%
same,growth inhibition,[3]; at 100.0 µM,80% (active)
same,growth inhibition,[4]; at 1.2 µM,-10%
same,growth inhibition,[4]; at 3.7 µM,-8%
same,growth inhibition,[4]; [16],-138%
same,growth inhibition,[4]; at 11.0 µM,9%
same,growth inhibition,[4]; at 33.0 µM,54%
same,growth inhibition,[4]; [17],56%
same,growth inhibition,[4]; at 50.0 µM,85.3% (active)
same,growth inhibition,[4]; at 100.0 µM,92% (active)
same,growth inhibition,[5]; at 1.2 µM,2%
same,growth inhibition,[5]; at 3.7 µM,1%
same,growth inhibition,[5]; [16],-46%
same,growth inhibition,[5]; at 11.0 µM,8%
same,growth inhibition,[5]; at 33.0 µM,2%
same,growth inhibition,[5]; [17],-40%
same,growth inhibition,[5]; at 50.0 µM,15.8%
same,growth inhibition,[5]; at 100.0 µM,27%
same,growth inhibition,[6]; at 1.2 µM,-2%
same,growth inhibition,[6]; at 3.7 µM,1%
same,growth inhibition,[6]; at 11.0 µM,0%
same,growth inhibition,[6]; at 33.0 µM,3%
same,growth inhibition,[6]; at 100.0 µM,23%
same,growth inhibition,[7]; [16],-62%
same,growth inhibition,[7]; [17],-35%
same,growth inhibition,[7]; at 50.0 µM,-0.05%
same,growth inhibition,[8]; at 1.2 µM,-5%
same,growth inhibition,[8]; at 3.7 µM,1%
same,growth inhibition,[8]; at 11.0 µM,0%
same,growth inhibition,[8]; at 33.0 µM,0%
same,growth inhibition,[8]; at 100.0 µM,4%
same,growth inhibition,[9]; [16],-55%
same,growth inhibition,[9]; [17],-63%
same,growth inhibition,[9]; at 50.0 µM,-29.2%
same,growth inhibition,[10]; at 1.2 µM,-15%
same,growth inhibition,[10]; at 3.7 µM,-12%
same,growth inhibition,[10]; [16],-65%
same,growth inhibition,[10]; at 11.0 µM,-9%
same,growth inhibition,[10]; at 33.0 µM,-9%
same,growth inhibition,[10]; [17],-84%
same,growth inhibition,[10]; at 50.0 µM,-22.8%
same,growth inhibition,[10]; at 100.0 µM,-2%
same,growth inhibition,[11]; at 1.2 µM,-1%
same,growth inhibition,[11]; at 3.7 µM,0%
same,growth inhibition,[11]; at 11.0 µM,-1%
same,growth inhibition,[11]; at 33.0 µM,-1%
same,growth inhibition,[11]; at 100.0 µM,2%
same,growth inhibition,[12]; at 1.2 µM,6%
same,growth inhibition,[12]; at 3.7 µM,-6%
same,growth inhibition,[12]; at 11.0 µM,-5%
same,growth inhibition,[12]; at 33.0 µM,-2%
same,growth inhibition,[12]; at 100.0 µM,-3%
same,growth inhibition,[13]; at 1.2 µM,-1%
same,growth inhibition,[13]; at 3.7 µM,-1%
same,growth inhibition,[13]; at 11.0 µM,-2%
same,growth inhibition,[13]; at 33.0 µM,9%
same,growth inhibition,[13]; at 100.0 µM,43%
same,growth inhibition,[14]; [16],-124%
same,growth inhibition,[14]; [17],-75%
same,growth inhibition,[14]; at 50.0 µM,40.4%
same,growth inhibition,[15]; at 1.2 µM,-2%
same,growth inhibition,[15]; at 3.7 µM,0%
same,growth inhibition,[15]; at 11.0 µM,6%
same,growth inhibition,[15]; at 33.0 µM,23%
same,growth inhibition,[15]; at 100.0 µM,83% (active)
N#Cc1sc2c(c1OC(=O)c1ccco1)c(=O)n(-c1ccccc1)c(=S)n2-c1ccccc1,growth inhibition,[1]; at 1.2 µM,0%
same,growth inhibition,[1]; at 3.7 µM,1%
same,growth inhibition,[1]; at 11.0 µM,-1%
same,growth inhibition,[1]; at 33.0 µM,0%
same,growth inhibition,[1]; at 100.0 µM,0%
same,growth inhibition,[2]; at 1.2 µM,-3%
same,growth inhibition,[2]; at 3.7 µM,-4%
same,growth inhibition,[2]; at 11.0 µM,-1%
same,growth inhibition,[2]; at 33.0 µM,-1%
same,growth inhibition,[2]; at 100.0 µM,0%
same,growth inhibition,[3]; at 1.2 µM,9%
same,growth inhibition,[3]; at 3.7 µM,6%
same,growth inhibition,[3]; at 11.0 µM,11%
same,growth inhibition,[3]; at 33.0 µM,8%
same,growth inhibition,[3]; at 100.0 µM,5%
same,growth inhibition,[4]; at 1.2 µM,0%
same,growth inhibition,[4]; at 3.7 µM,2%
same,growth inhibition,[4]; [16],3%
same,growth inhibition,[4]; at 11.0 µM,1%
same,growth inhibition,[4]; at 33.0 µM,0%
same,growth inhibition,[4]; [17],94% (active)
same,growth inhibition,[4]; at 50.0 µM,94.6% (active)
same,growth inhibition,[4]; at 100.0 µM,-1%
same,growth inhibition,[5]; at 1.2 µM,-1%
same,growth inhibition,[5]; at 3.7 µM,-1%
same,growth inhibition,[5]; [16],7%
same,growth inhibition,[5]; at 11.0 µM,-2%
same,growth inhibition,[5]; at 33.0 µM,-6%
same,growth inhibition,[5]; [17],82% (active)
same,growth inhibition,[5]; at 50.0 µM,95% (active)
same,growth inhibition,[5]; at 100.0 µM,0%
same,growth inhibition,[6]; at 1.2 µM,1%
same,growth inhibition,[6]; at 3.7 µM,1%
same,growth inhibition,[6]; at 11.0 µM,3%
same,growth inhibition,[6]; at 33.0 µM,2%
same,growth inhibition,[6]; at 100.0 µM,-2%
same,growth inhibition,[7]; [16],0%
same,growth inhibition,[7]; [17],95% (active)
same,growth inhibition,[7]; at 50.0 µM,95.7% (active)
same,growth inhibition,[8]; at 1.2 µM,-2%
same,growth inhibition,[8]; at 3.7 µM,-1%
same,growth inhibition,[8]; at 11.0 µM,4%
same,growth inhibition,[8]; at 33.0 µM,-1%
same,growth inhibition,[8]; at 100.0 µM,-6%
same,growth inhibition,[9]; [16],23%
same,growth inhibition,[9]; [17],91% (active)
same,growth inhibition,[9]; at 50.0 µM,94% (active)
same,growth inhibition,[10]; at 1.2 µM,0%
same,growth inhibition,[10]; at 3.7 µM,-4%
same,growth inhibition,[10]; [16],13%
same,growth inhibition,[10]; at 11.0 µM,-3%
same,growth inhibition,[10]; at 33.0 µM,0%
same,growth inhibition,[10]; [17],91% (active)
same,growth inhibition,[10]; at 50.0 µM,95.4% (active)
same,growth inhibition,[10]; at 100.0 µM,-6%
same,growth inhibition,[11]; at 1.2 µM,-1%
same,growth inhibition,[11]; at 3.7 µM,-1%
same,growth inhibition,[11]; at 11.0 µM,-2%
same,growth inhibition,[11]; at 33.0 µM,-9%
same,growth inhibition,[11]; at 100.0 µM,3%
same,growth inhibition,[12]; at 1.2 µM,-4%
same,growth inhibition,[12]; at 3.7 µM,-2%
same,growth inhibition,[12]; at 11.0 µM,-2%
same,growth inhibition,[12]; at 33.0 µM,-5%
same,growth inhibition,[12]; at 100.0 µM,-3%
same,growth inhibition,[13]; at 1.2 µM,0%
same,growth inhibition,[13]; at 3.7 µM,1%
same,growth inhibition,[13]; at 11.0 µM,0%
same,growth inhibition,[13]; at 33.0 µM,1%
same,growth inhibition,[13]; at 100.0 µM,0%
same,growth inhibition,[14]; [16],59%
same,growth inhibition,[14]; [17],94% (active)
same,growth inhibition,[14]; at 50.0 µM,95.2% (active)
same,growth inhibition,[15]; at 1.2 µM,0%
same,growth inhibition,[15]; at 3.7 µM,1%
same,growth inhibition,[15]; at 11.0 µM,-17%
same,growth inhibition,[15]; at 33.0 µM,2%
same,growth inhibition,[15]; at 100.0 µM,-1%
